Laboratory results reported in PubChem BioAssay (NCATS).
Records with an inconclusive call do not appear. Active and inactive are the calls of the source. Calls follow the shape of the dose curve; as a rule, active = well fitted curve in the direction sought with a large enough effect; inconclusive = small, poorly fitted or top-dose-only effect, or another doubt; inactive = no such curve, though single readings can be large; an effect the other way counts as inactive or inconclusive.

How the values were obtained:
[1] = qHTS Assay for Identifying Gametocytocidal Compounds (AID 743244);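 also: % is scaled to controls: 0 for no effect and ±100 for the full control effect; actives lower the fluorescent signal which means gametocytes are killed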; details: P. falciparum 3D7 stage III-V gametocytes, alamarBlue, 72 h; max response: stronger effect = lower value
Method in brief: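 P. falciparum 3D7 stage III–V gametocytes (20,000 cells/well) were exposed to compounds for 72 h at 37 °C, 5% CO2. AlamarBlue was then added for 24 h; decreased resorufin fluorescence (Ex 525/Em 598 nm) indicated loss of viability.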

[2] = qHTS assay for measurement of the activity of small molecule inhibitors on Zika virus induced Caspase-3 activity in human iPSC derived neural progenitor cells (hNPCs) (AID 1224857); also: % of control where 0% means no effect; nearly all actives have a fitted effect of over 65% in size
Method in brief: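 hNPCs seeded 350 cells/well, cultured 16–20 h; compounds added 1 h before ZIKV (2 FFU/cell), 37 C 6 h. Caspase-Glo 3/7 luminescence after 30 min RT; % inhibition from induction scaled to uninfected (0%) and infected (100%) wells.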

[3] = qHTS assay for measurement of the activity of small molecule inhibitors on Zika virus induced Caspase-3 activity in human astrocytoma cells (AID 1224859);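 also: plate controls were ZIKV-infected untreated cells for no effect and uninfected cells for full effect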
Method in brief: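 Luminescence read-out (Caspase-Glo 3/7, 30 min RT) of caspase activity in SNB-19 cells infected 6 h with ZIKV, 2 FFU/cell, after 1 h compound pretreatment; % inhibition from induction normalised to uninfected (0%) and infected (100%) wells.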

[4] = qHTS assay to identify small molecule inhibitors of chordoma cells - UCH-1 (AID 1259355); also: % is scaled to controls: 0 for no effect and ±100 for the full control effect; nearly all actives have a fitted effect of over 55% in size
Method in brief: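 Cells (800/well) were seeded and left overnight at 37 C, 5% CO2, then treated with drugs at 15 concentrations plus a combination mix of auranofin, camptothecin, doxorubicin, rubitecan and topotecan. Viability after 48hr was read by CellTiter-Glo luminescence.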

[5] = qHTS assay to identify small molecule inhibitors of chordoma cells - UCH-2 (AID 1259356); also: series mostly up to about 46 µM; % is scaled to controls: 0 for no effect and ±100 for the full control effect
[6] = P-glycoprotein substrates identified in KB-8-5-11 adenocarcinoma cell line, qHTS therapeutic library screen (AID 1346987); details: outcome: dose series up to 44.5 µM; also: series mostly up to about 44 µM; % is scaled to controls: 0 for no effect and ±100 for the full control effect; nearly all actives have a fitted effect of over 65% in size
Method in brief: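 KB-8-5-11, a colchicine-selected P-gp-overexpressing KB-3-1 subline, was grown without colchicine for the assay. Cells were seeded at 500 cells/well, dosed in concentration-response and incubated 72 h at 37 degree C, 5% CO2. Viability was read by CellTiter-Glo luminescence.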

[7] = NS1 protein of Zika virus - qHTS assay to identify small molecule inhibitors in human HEK 293 cells (AID 1347053);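 also: series mostly up to about 46 µM; plate controls were infected untreated cells for no effect and uninfected cells for full effect; nearly all actives have a fitted effect of over 55% in size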
Method in brief: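 HEK 293 cells, seeded 20 h at 37 C, were pretreated with compound 1 h, then infected with ZIKV MR766 (MOI = 0.5) for 24 h. NS1 was read by TR-FRET with two anti-NS1 antibodies, normalized to uninfected and infected wells.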

[8] = qHTS of pediatric cancer cell lines to identify multiple opportunities for drug repurposing: Primary screen for TC32 cells (AID 1347089); also: % is scaled to controls: 0 for no effect and ±100 for the full control effect; nearly all actives have a fitted effect of over 60% in size
Method in brief: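 Luminescent CellTiter-Glo read-out of metabolically active TC32 cells after 48 h compound exposure. Primary: MIPE 11-point, 0.78 nM–46 µM; NPC 8-point, 0.59 nM–46 µM. Confirmatory: 11-point dilutions.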

[9] = qHTS of pediatric cancer cell lines to identify multiple opportunities for drug repurposing: Primary screen for DAOY cells (AID 1347090);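 also: series mostly up to about 46 µM; plate controls were DMSO for no effect and bortezomib for full effect; nearly all actives have a fitted effect of over 55% in size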
Method in brief: (§1)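 Viability measured as metabolically active cells via CellTiter-Glo luminescence following 48 hours of compound exposure, 11-point dilutions in confirmatory testing. 500-1,000 cells/well plated 5 hours before dosing; controls were DMSO and 2.3 µM bortezomib.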

[10] = qHTS of pediatric cancer cell lines to identify multiple opportunities for drug repurposing: Primary screen for SJ-GBM2 cells (AID 1347091);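 also: plate controls were DMSO neutral control for no effect and bortezomib for full effect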
Method in brief: as §1

NNc1nnc(NN)c2ccccc12
inactive: max response [1] 5.69% | outcome [2] | outcome [3] | outcome [4] | outcome [5] | outcome [6] | outcome [7] | outcome [8] | outcome [9] | outcome [10]

CCN(CC)CCc1nc(-c2ccccc2)no1
inactive: max response [1] 1.91% | outcome [2] | outcome [3] | outcome [4] | outcome [5] | outcome [6] | outcome [7] | outcome [8] | outcome [9] | outcome [10]

O=C(O)Cc1ccc(CCNS(=O)(=O)c2ccc(Cl)cc2)cc1
inactive: max response [1] 23.5% | outcome [2] | outcome [3] | outcome [4] | outcome [5] | outcome [6] | outcome [7] | outcome [8] | outcome [9] | outcome [10]

O=C(O)c1ccccc1OP(=O)(O)O
inactive: max response [1] -5.84% | outcome [2] | outcome [3] | activity, negative = inhibition [4] -7.01% [at 1.88 µM] | outcome [5] | outcome [6] | outcome [7] | outcome [8] | outcome [9] | outcome [10]

O=C(NCC(O)CO)c1c(I)c(C(=O)NCC(O)CO)c(I)c(N(CCO)C(=O)CO)c1I (stereo not given)
inactive: max response [1] 8.95% | outcome [2] | outcome [3] | outcome [4] | outcome [5] | outcome [6] | outcome [7] | outcome [8] | outcome [9] | outcome [10]

CC(C)c1cc2c(cc1S(=O)(=O)O)[C@@]1(C)CCC[C@@](C)(C(=O)O)[C@@H]1CC2
inactive: max response [1] -8.74% | outcome [2] | outcome [3] | outcome [4] | outcome [5] | outcome [6] | outcome [7] | outcome [8] | outcome [9] | outcome [10]

CCN(CC)CC1CCCCN1CC(=O)N1c2ccccc2C(=O)Nc2cccnc21 (stereo not given)
inactive: max response [1] 3.31% | outcome [2] | outcome [3] | outcome [4] | outcome [5] | outcome [6] | outcome [7] | outcome [8] | outcome [9] | outcome [10]

O=C(O)Cc1cn(-c2ccccc2)nc1-c1ccc(Cl)cc1
inactive: max response [1] 6.52% | outcome [2] | outcome [3] | outcome [4] | outcome [5] | outcome [6] | outcome [7] | outcome [8] | outcome [9] | outcome [10]

CC1(C)[C@@H](OC(=O)CCC(=O)O)CC[C@]2(C)[C@H]3C(=O)C=C4[C@@H]5C[C@@](C)(C(=O)O)CC[C@]5(C)CC[C@@]4(C)[C@]3(C)CC[C@@H]12
inactive: max response [1] -6.25% | outcome [2] | outcome [3] | outcome [4] | outcome [5] | outcome [6] | outcome [7] | outcome [8] | outcome [9] | outcome [10]

COc1ccc(Cc2cnc(N)nc2N)cc1OC
inactive: max response [1] 1.42% | outcome [2] | outcome [3] | outcome [4] | outcome [5] | outcome [6] | outcome [7] | outcome [8] | outcome [9] | outcome [10]

O=C(NCN1CCOCC1)c1cnccn1
inactive: max response [1] -4.94% | outcome [2] | outcome [3] | outcome [4] | outcome [5] | outcome [6] | outcome [7] | outcome [8] | outcome [9] | outcome [10]

NCc1ccc(S(N)(=O)=O)cc1
inactive: max response [1] -0.707% | outcome [2] | outcome [3] | outcome [4] | outcome [5] | outcome [6] | outcome [7] | outcome [8] | outcome [9] | outcome [10]

OCC(O)CS (stereo not given)
inactive: max response [1] 0.0928% | outcome [2] | outcome [3] | outcome [4] | outcome [5] | outcome [6] | outcome [7] | outcome [8] | outcome [9] | outcome [10]

CC(=O)Oc1cccc(O)c1
inactive: max response [1] 2.07% | outcome [2] | outcome [3] | outcome [4] | outcome [5] | outcome [6] | outcome [7] | outcome [8] | outcome [9] | outcome [10]

C[n+]1ccccc1/C=N/O
inactive: max response [1] 8.92% | outcome [2] | outcome [3] | outcome [4] | outcome [5] | outcome [6] | outcome [7] | outcome [8] | outcome [9] | outcome [10]

COc1ccc(C(=O)NCc2ccc(OCCN(C)C)cc2)cc1OC
inactive: max response [1] 7.72% | outcome [2] | outcome [3] | outcome [4] | outcome [5] | outcome [6] | outcome [7] | outcome [8] | outcome [9] | outcome [10]

O=C(/C=C/c1ccc(O)c(O)c1)O[C@@H]1C[C@@](OC(=O)/C=C/c2ccc(O)c(O)c2)(C(=O)O)C[C@@H](O)[C@@H]1O
inactive: max response [1] 3.41% | outcome [2] | outcome [3] | outcome [4] | outcome [5] | outcome [6] | outcome [7] | outcome [8] | outcome [9] | outcome [10]

CN1CCN(C(=O)C2CCCCC2)CC1
inactive: max response [1] 11.1% | outcome [2] | outcome [3] | outcome [4] | outcome [5] | outcome [6] | outcome [7] | outcome [8] | outcome [9] | outcome [10]

CNCc1ccccc1
inactive: max response [1] 8.64% | outcome [2] | outcome [3] | outcome [4] | outcome [5] | outcome [6] | outcome [7] | outcome [8] | outcome [9] | outcome [10]

CCc1cccc(CC)c1NC(=O)CN(CC(=O)O)CC(=O)O
inactive: max response [1] 12.1% | outcome [2] | outcome [3] | outcome [4] | outcome [5] | outcome [6] | outcome [7] | outcome [8] | outcome [9] | outcome [10]

CN[C@@H]1[C@H](O)[C@H](NC)[C@H]2O[C@@]3(O)C(=O)C[C@@H](C)O[C@H]3O[C@@H]2[C@H]1O
inactive: max response [1] 2.93% | outcome [2] | outcome [3] | outcome [4] | outcome [5] | outcome [6] | outcome [7] | outcome [8] | outcome [9] | outcome [10]
